Among all 87,000 compounds or so, about 360 (0.41%) were called active. The list comes from a sample in which actives are over-represented; it also holds similar structures and randomly drawn compounds. Values without a mark were called inactive. Cut-off read from the data, not from the text of the source: active = cytotoxicity above about 50%; inactive = the rest.
Assay: cytotoxicity in HT1080 fibrosarcoma cells, cell-based, fluorescence readout (AID 620);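 note: cells exposed to compound overnight then 4 h with Alamar Blue; 0% = vehicle DMSO and 100% = killing control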
Details: HT1080 viability, at 10 µM, hits give high values

Structure (SMILES)	cytotoxicity
CCN(CC)c1nc(N)nc(NS(=O)(=O)c2ccc(Cl)cc2)n1	51.4% (active)
O=C(Nc1ccc(-c2nc3ccc(NC(=O)c4cccs4)cc3[nH]2)cc1)c1cccs1	16.4%
CCNc1nc(NC(C)C)nc(NS(=O)(=O)c2ccc(Cl)cc2)n1	-8.8%
COC(=O)C1=C(C)C(c2ccc(OC)cc2OC)NC(=O)N1 (stereo unspecified)	2.9%
COc1ccc2nc(NCc3ccccc3)[nH]c2c1	24.9%
CCN(CC)C(=O)CSc1nc2sc(C)c(C)c2c(=O)[nH]1	-6.3%
Cc1cc(C)n(-c2nnc(C)n2/N=C/c2cc(Br)ccc2OCc2ccccc2)n1	5.9%
COc1ccc2c(c1)sc1nc(-c3ccccc3)cn12	75.6% (active)
COc1cccc(N2CCN(c3ncnc4c3[nH]c3ccccc34)CC2C)c1 (stereo unspecified)	-3%
Cc1cc(C)n2cc(CSc3nc4cc(Cl)ccc4o3)nc2n1	1%
CCOc1c(OC)cccc1C1CC(=O)Nc2cc(OC)c(OC)cc21 (stereo unspecified)	-2.2%
CCCC[C@@H]1C[C@H]1C(NC(=O)c1ccc(C(F)(F)F)cc1)c1ccc(C(=O)OC)cc1 (stereo partly specified)	-11.3%
CC(C)C1N(c2ccccc2)C(N)=C(C#N)C1(C#N)C#N (stereo unspecified)	-5.5%
COCCn1c(N)c(S(=O)(=O)c2cccs2)c2nc3ccccc3nc21	11%
Cc1cc(NC(=O)Nc2cc(C)nn2-c2ccccc2)n(-c2ccccc2)n1	4.3%
Cc1c(C(=O)N2CCOCC2)[nH]c2c1C(=O)CC(c1ccc(Cl)cc1)C2 (stereo unspecified)	5.8%
CCOC(=O)c1ccc(NC(=O)c2c(C)[nH]c(C(=O)OCC)c2C)cc1	5.5%
O=C(Nc1ccccc1N1CCN(C(=O)c2ccc(Cl)cc2)CC1)c1cc2ccccc2o1	1.6%
c1ccc(-c2cn3c(n2)CCc2ccc4cccnc4c2-3)cc1	37%
CN(C)CCCNC(CC(=O)Nc1ccc(Cl)cc1)C(=O)O (stereo unspecified)	-0.1%
CCN1CCN(C(=O)Cn2ncc3ccsc3c2=O)CC1	-5.8%
COc1ccc(C2=Nn3c(nnc3-c3ccccc3)SC2)cc1OC	11.6%

Structure (SMILES)	cytotoxicity
CCOc1cc(N2CCOCC2)c(OCC)cc1NC(=O)CCS(=O)(=O)c1ccc(Cl)cc1	6.9%
CC1(C)Cc2nc3sc4c(=O)n(CC(=O)NCc5ccco5)cnc4c3cc2CO1	15.9%
COc1ccc(Oc2cn[nH]c2-c2ccc(O)cc2O)cc1	19%
Cc1ccc(S(=O)(=O)Nc2cccc3ncccc23)s1	54.9% (active)
COc1ccc(CNC(=O)c2c(N)n(CCCN3CCOCC3)c3nc4ccccc4nc23)cc1	15.1%
COc1ccc(S(=O)(=O)Nc2cc3c(C(C)=O)c(C)oc3c3ccccc23)cc1	62.6% (active)
COc1cc(C(=O)Nc2nc3ccccc3s2)ccc1OCc1c(C)noc1C	-13%
Cc1ccc2[nH]c(=O)c(CN(Cc3ccco3)C(=O)c3cccs3)cc2c1	4.9%
Brc1ccc(C2=Nn3c(nnc3-c3n[nH]c4c3CCC4)SC2)cc1	56.3% (active)
O=C1CN(C(=O)c2ccccc2)c2ccccc2N1	1.9%
O=C(CN(c1ccccc1F)S(=O)(=O)c1ccccc1)NC1CCCCCC1	-8.6%
Cc1noc(C)c1S(=O)(=O)N1CCCC(C(=O)NCc2ccccn2)C1 (stereo unspecified)	3.9%
COc1ccc(-c2cc(-c3cccs3)c(C#N)c(SCC(=O)NCc3ccccc3)n2)cc1	-5.2%
COc1cc(OC)cc(C(=O)Nc2nc3ccccc3[nH]2)c1	-1.1%
CCC(=O)Nc1nonc1-c1nc2ccccc2n1CC(C)C	2.9%
CCN1CCCC1CNC(=O)CN1C(=O)COc2ccc(C)cc21 (stereo unspecified)	-4.1%
CCOCCOC(=O)c1[nH]c2c(c1C)C(=O)CC(c1ccc(N(C)C)cc1)C2 (stereo unspecified)	-3.6%
Cc1cccc(Nc2nn3c(=O)c4ccccc4nc3s2)c1	6.1%
CCOC(=O)N1CCN(C(=O)c2ccccc2Oc2ccccc2)CC1	3.5%
Cc1ccc(Nc2cc(C)nn2-c2nc(C)cc(=O)[nH]2)cc1	65.9% (active)
Cc1cc(C)c(NC(=O)c2ccc(S(=O)(=O)N3CCOCC3)cc2)c(C)c1	-5.9%
CC(C)Nc1oc(Cc2cccc3ccccc23)nc1C#N	4.7%

Structure (SMILES)	cytotoxicity
C(=C\c1ccccc1)/CSc1nnc(-c2ccncc2)n1Cc1ccco1	-2.1%
COc1ccc(S(=O)(=O)CCC(=O)NCCc2ccc(C)cc2)cc1	-7.2%
CNC(=O)c1ncnnc1N(C)C(=O)NCc1ccccc1	-2.1%
COCc1cc(C)nc(SCC(=O)Nc2cccc(C)c2C)c1C#N	-2%
CCOC(=O)N1CCN(C(=O)c2cccn3c(=O)c4sccc4nc23)CC1	-2.4%
CCOc1ccc(N(CC(=O)NC(C)(C)C)S(=O)(=O)c2c(C)noc2C)cc1	-10.4%
CC(=O)N1c2ccccc2N(Cc2ccc(C)cc2C)C(=O)C1(C)C	52.2% (active)
O=S(=O)(c1ccc2c(c1)C(=NO)c1cc(S(=O)(=O)N3CCCCC3)ccc1-2)N1CCCCC1	102% (active)
FC(F)(F)c1cc(-c2ccco2)nc(-n2nnc3ccccc32)n1	-10.9%
CCOc1ccc(Nc2cc(C)nc(-n3nc(C)cc3C)n2)cc1	50.6% (active)
CSc1nccc(-c2nn(-c3ccc(C)cc3)ccc2=O)n1	56.4% (active)
O=c1c2cc(Br)ccc2nc2n1CCCCC2	-8.5%
C=CS(=O)(=O)c1ccc(Oc2ccc(S(=O)(=O)C=C)cc2)cc1	76.4% (active)
COc1ccc(-n2c3c(cc(C(=O)Nc4ccc(C)cc4)c2=O)C(=O)CCC3)cc1	14.6%
CCn1c(-c2ccco2)nc2ccccc21	6.1%
CC(C)COc1ccc(CNC(=S)N/N=C/c2ccc([N+](=O)[O-])cc2)cc1	-12.7%
CCSc1nnc(-c2ccc(S(=O)(=O)N3CCOCC3)cc2)n1CC1CCCO1 (stereo unspecified)	-1.1%
Cc1nnc(NC(=O)CSc2nccn2-c2cccc(C)c2C)s1	54.7% (active)
CN(C(=O)c1cc2n(n1)C(C(F)(F)F)CC(c1ccco1)N2)c1ccc(OC(F)(F)F)cc1 (stereo unspecified)	-1.6%
O=C1CCCN1c1ccc(S(=O)(=O)NCCOc2ccccc2)cc1	-6.1%
CC1CCc2c(sc3ncnc(SCC(=O)c4ccccc4)c23)C1 (stereo unspecified)	4.4%
COc1cc(C)nc(N2CCCC(C(=O)NC3CCC(C)CC3)C2)n1 (stereo unspecified)	-9.4%

Source: PubChem BioAssay AID620 (Sanford-Burnham Center for Chemical Genomics, 2007)
